Measurements taken from PubChem BioAssay.

Assay: plasmodial surface anion channel blockers, osmotic lysis – cell-based, P. falciparum Indochina, OD700, 2 h, primary screen (AID 1155);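 note: lysis reports solute entry through the parasite surface anion channel PSAC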
Details: P. falciparum Indochina infected erythrocytes, higher = more signal, called active from +8 up or from −8 down

z-score, inactive:
C=CCN1C(=O)[C@]2(O[C@H](CCO)[C@@H]([Si](C)(C)c3ccc(OC)cc3)[C@@H]2C)c2cc(N3C(=O)c4cccc5cccc3c45)ccc21 4.41, C[N+](C)(C)CCCCNC(=O)[C@H]1C[C@H]2C(=O)N[C@@H](Cc3ccccc3)C(=O)N2[C@H]1c1ccc(O)cc1 0.0222, COC(=O)[C@@]1(Cc2ccc(F)cc2)[C@H]2c3cc(C(=O)N4CCCC4)n(Cc4cc(C)n(C)n4)c3C[C@H]2CN1C(=O)c1ccccc1 0.0953, Cc1ccc(S[C@]2(C(=O)NCC(F)(F)F)CC(=O)N(C(C)C)[C@@H]2c2ccc(CO)cc2I)cc1 0.383, CO[C@H]1O[C@H](CO)[C@@H](OC(=O)Nc2ccc(Br)cc2)[C@H](OC(=O)c2cc3ccccc3[nH]2)[C@H]1OC(=O)c1cc2ccccc2[nH]1 -1.16, COc1ccc(CCNC(=O)[C@@]2(Sc3ccc(C)cc3)CC(=O)N(C3CCCCC3)[C@@H]2c2ccc(CO)cc2I)cc1 0.547, CC(C)c1ccc(NN2C(C(O)c3cc(C(F)(F)F)cc(C(F)(F)F)c3)C=CC3C(=O)N(c4ccccc4)C(=O)C32)cc1 (stereo not given) 1.88, COc1ccc([C@H]2OC[C@@H]3CC4(CC=CC4)C(=O)N32)cc1 0.477, CN1C(=O)C2C=CC(C(O)C3CC=CCC3)N(NC(=O)OC(C)(C)C)C2C1=O (stereo not given) 0.737, N#Cc1ccc(NN2C(C(O)c3c(F)cccc3Cl)C=CC3C(=O)N(c4ccccc4)C(=O)C32)cc1 (stereo not given) 5.46
